The source of these data is PubChem BioAssay (NCI).

Experiment [1] in a line: NCI Yeast Anticancer Drug Screen. Data for the rad50 strain (AID 155).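 Further: 0% = growth of vehicle-only cultures of the same strain.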 Conditions: S. cerevisiae rad50 strain growth inhibition; at 50.0 µM; active compounds read high. Summed up: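 A DNA repair-deficient yeast mutant serves as the test organism; compound-induced growth inhibition is calculated against vehicle-treated cells.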
Experiment [2] is described as follows: NCI Yeast Anticancer Drug Screen. Data for the mec2-1 strain (AID 157). The settings on record: S. cerevisiae mec2-1 strain, at 50.0 µM, active compounds read high. Summed up:
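Test agents were screened against the mec2-1 yeast strain, with defined DNA repair or cell cycle alteration. Growth was scored as inhibition against vehicle-only controls.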

The nature of experiment [3]: NCI Yeast Anticancer Drug Screen. Data for the sgs1 mgt1 strain (AID 161).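 Further: 0% = growth of cultures given vehicle only.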 The settings on record: S. cerevisiae sgs1 mgt1 strain, at 50.0 µM, active compounds read high. Summed up:
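Inhibition of yeast growth, normalised to vehicle-treated controls, is reported for a strain bearing genetic alterations in DNA damage repair.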

Experiment [4] in a line: NCI Yeast Anticancer Drug Screen. Data for the cln2 rad14 strain (AID 165).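 Further: 0% = growth equal to vehicle treated cultures.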 Conditions: S. cerevisiae cln2 rad14 strain, at 50.0 µM, active compounds read high. Summed up: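 Growth of compound-exposed yeast (cln2 rad14 genotype) measured and expressed as inhibition relative to vehicle.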
A short description of experiment [5]: NCI Yeast Anticancer Drug Screen. Data for the bub3 strain (AID 167). The settings on record: S. cerevisiae bub3 mutant strain, at 50.0 µM, active compounds read high. Summed up:
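Inhibition values come from growth of compound-treated mutant yeast normalised to vehicle-treated controls.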

The nature of experiment [6]: NCI Yeast Anticancer Drug Screen. Data for the mlh1 rad18 strain (AID 175). Conditions: S. cerevisiae mlh1 rad18 strain growth inhibition; at 50.0 µM; active compounds read high. Summed up:
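In this whole-cell yeast screen, a strain with altered DNA damage repair is challenged with compound, and its growth is measured against matched vehicle-treated controls.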

Compounds without any hit were thinned out: in the full panel of roughly 79,000, 15% have a hit. A number with no mark means an inactive call. Calls of active or inactive are those of the source. No stated cut-off is given here; in the data, active means growth inhibition above about 70%; inactive means the rest.

In the case of `O=C1Nc2ccccc2Nc2nc3cccccc-3c21`, the growth inhibition is 9.85% in experiment [1]; -15.2% in experiment [2]; -2.4% in experiment [3]; 16.8% in experiment [4]; -6.6% in experiment [5]; -13.8% in experiment [6].

Consider `CN(C)CCn1c(CO)nc2c1c(=O)n(C)c(=O)n2C`, for which the growth inhibition is -9.95% in experiment [1]; 12.2% in experiment [2]; -21.4% in experiment [3]; -15.2% in experiment [4]; 0.1% in experiment [5]; -5.6% in experiment [6].

In the case of `NC(=S)N/C=C(/c1ccc(Cl)cc1Cl)S(=O)(=O)Cc1ccc(Cl)cc1Cl`, the growth inhibition was 6.85% in experiment [1]; -6.7% in experiment [2]; 9.6% in experiment [3]; 6.95% in experiment [4]; 0.2% in experiment [5]; 9.7% in experiment [6].

As to `c1ccc(CSc2cnnc3ccccc23)cc1`, the growth inhibition was 3.9% in experiment [1]; -10.8% in experiment [2]; 6% in experiment [3]; -11.1% in experiment [4]; 14.1% in experiment [5]; 31.9% in experiment [6].

For `CCCCCCCCCCc1ccc(CCCCCCCCCC)cc1`, the growth inhibition was 7% in experiment [1]; 7.2% in experiment [2]; 4.6% in experiment [3]; -4.55% in experiment [4]; 2.05% in experiment [5]; -7.9% in experiment [6].

Take `CC1(C)CC(=O)C(/C=N/C(=S)NCCc2ccccc2)=C(O)C1`: the growth inhibition in experiment [1] was -22.8%; in experiment [2], -53.4%; in experiment [3] it was -21.3%; in experiment [4] it was -2.85%; in experiment [5] it was -14.8%; in experiment [6] it was -7.6%.

With `Oc1c(Cl)cc(Cl)cc1C=Nc1ccc2c(ccc3c4ccccc4ccc23)c1`, the growth inhibition in experiment [1] was 7.95%; in experiment [2], 2.4%; in experiment [3], -2.4%; in experiment [4] it was -41.4%; in experiment [5], 6.55%; in experiment [6], 15.1%.

On to `O=C(Nc1cc(C(F)(F)F)ccc1Cl)N(Cc1ccccc1)c1ccccc1`, for which the growth inhibition was -10.3% in experiment [1]; -15.9% in experiment [2]; -1.35% in experiment [3]; -74.2% in experiment [4]; -8.2% in experiment [5]; -8.7% in experiment [6].

Take `CCN(CC)S(=O)(=O)c1ccc(N)cc1`: the growth inhibition in experiment [1] was 26.1%; in experiment [2], 2.15%; in experiment [3], 25.4%; in experiment [4] it was -13.9%; in experiment [5], -2.2%; in experiment [6], 8.4%.

For the molecule `Cc1ccc(SC(F)(F)C(F)C(F)(F)F)cc1` (centres undefined), the growth inhibition was -4.65% in experiment [1]; -3.6% in experiment [2]; -7.75% in experiment [3]; 9.45% in experiment [4]; 7.9% in experiment [5]; -1.1% in experiment [6].

As to `COC(=O)C(=O)Cc1nc2ccccc2s1`, the growth inhibition in experiment [1] is 6.25%; in experiment [2], 1.35%; in experiment [3] it was 6.15%; in experiment [4] it was -29.8%; in experiment [5], -7.3%; in experiment [6] it was 7.3%.

`CCN(CC)CCOB(c1cccc2ccccc12)c1cccc2ccccc12`: the growth inhibition was 39.6% in experiment [1]; 24.4% in experiment [2]; 17.1% in experiment [3]; 26.8% in experiment [4]; -3.4% in experiment [5]; 43.8% in experiment [6].

Regarding `CC1(C)CC[C@]2(C(=O)O)CC[C@]3(C)C(=CC[C@@H]4[C@@]5(C)CC[C@H](OC6OC(CO)C(O)C(O)C6OC6OC(CO)C(O)C(O)C6O)C(C)(C)[C@@H]5CC[C@]43C)[C@@H]2C1` (some centres undefined), the growth inhibition was 86.8% (active) in experiment [1]; 86.7% (active) in experiment [2]; 87.1% (active) in experiment [3]; 86.2% (active) in experiment [4]; 84.3% (active) in experiment [5]; 83.5% (active) in experiment [6].

For `CCSCCOC(=S)Nc1ccccc1`, the growth inhibition is -6.25% in experiment [1]; -8.05% in experiment [2]; -4.9% in experiment [3]; 0.7% in experiment [4]; 4.25% in experiment [5]; 7.1% in experiment [6].

`FC(F)(F)C1(C(F)(F)F)OI2(Br)(OC(C(F)(F)F)(C(F)(F)F)c3ccccc32)c2ccccc21`: the growth inhibition in experiment [1] is -6.05%; in experiment [2], -0.25%; in experiment [3], -11.2%; in experiment [4] it was 21.2%; in experiment [5], -5.3%; in experiment [6] it was 27.1%.

For the molecule `COc1ccc2nc(NC(=O)C(=O)C(C#N)c3ccc(CC#N)cc3)sc2c1` (centres undefined), the growth inhibition in experiment [1] was -4.3%; in experiment [2], 11.4%; in experiment [3], 4.5%; in experiment [4], -4.85%; in experiment [5], 0.15%; in experiment [6], -5.75%.

In the case of `COc1n[n+]([O-])c(OC)cc1[N+](=O)[O-]`, the growth inhibition in experiment [1] is 51.7%; in experiment [2] it was 33.6%; in experiment [3], 33.9%; in experiment [4] it was 15%; in experiment [5], 17.6%; in experiment [6] it was 76.7% (active).

For the molecule `C=C(C)C1CC=C(C)[C@](O)(C2(O)C[C@H](C(=C)C)CC=C2C)C1` (some centres undefined), the growth inhibition is -0.55% in experiment [1]; 6.95% in experiment [2]; 26.1% in experiment [3]; 23.9% in experiment [4]; 6.6% in experiment [5]; 9.65% in experiment [6].

Regarding `Cc1ccnc(Nc2nnc(Nc3cc(C)ccn3)c3ccccc23)c1`, the growth inhibition was -20.8% in experiment [1]; -12.6% in experiment [2]; -5.85% in experiment [3]; -22% in experiment [4]; -3.8% in experiment [5]; -4.45% in experiment [6].
